According to PubChem BioAssay:
Activity calls are given as the source filed them. Unless noted, the rule behind the calls is not given here.

Key:
[1] = anti-His antibody binders, primary screen, artefact control for SMM control protein annotation, biochemical, small-molecule microarray, 635 nm fluorescence (AID 1128); conditions: anti-His Alexa647 antibody binding, higher = more signal;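 note: score merges feature fluorescence with signal-to-noise for each printed compound spot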
[2] = tested on: Human papillomavirus type 1a E7 protein (residues 1-88); experiment: HPV1a E7 small-molecule binders, primary screen, biochemical, small-molecule microarray, residues 1-88, 635 nm (AID 1129); conditions: small-molecule microarray binding, fluorescence 635 nm; higher = more signal
[3] = target: Focal adhesion kinase 1 (Homo sapiens) (UniProt Q05397); experiment: small-molecule microarray binders of FAK, primary screen, biochemical, 635/667 nm fluorescence, BSA, DTT (AID 1130); conditions: PTK2 binding, 635 nm fluorescence, higher = more signal;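 note: composite of spot emission at 667 nm and signal to noise over triplicate slides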
Sequence of Focal adhesion kinase 1 (Homo sapiens) (Q05397 whole entry, looked up): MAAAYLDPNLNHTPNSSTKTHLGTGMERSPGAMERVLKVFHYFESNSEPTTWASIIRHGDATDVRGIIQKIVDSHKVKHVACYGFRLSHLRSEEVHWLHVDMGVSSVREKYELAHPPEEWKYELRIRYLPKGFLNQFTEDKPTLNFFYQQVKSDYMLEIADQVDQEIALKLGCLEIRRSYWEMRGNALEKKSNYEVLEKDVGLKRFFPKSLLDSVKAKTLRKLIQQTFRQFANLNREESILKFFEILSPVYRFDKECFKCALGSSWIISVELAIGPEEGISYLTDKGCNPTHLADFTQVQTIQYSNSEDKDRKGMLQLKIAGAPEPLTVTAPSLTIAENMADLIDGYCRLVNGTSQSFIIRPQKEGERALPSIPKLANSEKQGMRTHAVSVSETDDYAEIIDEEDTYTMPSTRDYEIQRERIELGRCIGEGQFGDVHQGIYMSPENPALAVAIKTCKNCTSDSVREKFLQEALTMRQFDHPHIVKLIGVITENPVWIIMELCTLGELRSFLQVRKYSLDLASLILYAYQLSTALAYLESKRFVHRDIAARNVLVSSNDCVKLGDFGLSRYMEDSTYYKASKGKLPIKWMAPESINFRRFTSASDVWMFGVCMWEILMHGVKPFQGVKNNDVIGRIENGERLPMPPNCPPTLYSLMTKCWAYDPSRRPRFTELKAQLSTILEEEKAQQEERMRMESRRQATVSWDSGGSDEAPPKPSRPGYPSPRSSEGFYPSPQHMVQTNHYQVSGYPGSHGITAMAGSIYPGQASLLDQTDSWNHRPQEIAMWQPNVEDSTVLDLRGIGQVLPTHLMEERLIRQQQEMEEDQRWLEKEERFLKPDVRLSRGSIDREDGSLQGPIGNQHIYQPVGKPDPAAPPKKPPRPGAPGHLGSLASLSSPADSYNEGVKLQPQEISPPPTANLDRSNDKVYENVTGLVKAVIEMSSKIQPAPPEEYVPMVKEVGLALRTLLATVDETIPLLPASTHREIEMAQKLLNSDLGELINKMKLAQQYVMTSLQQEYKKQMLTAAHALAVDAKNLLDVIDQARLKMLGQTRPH

[4] = tested on: Fibrinogen (Alexa647-labelled); experiment: fibrinogen binders on compound microarrays, profiling panel, artefact control for SMM control-protein annotation, biochemical, small-molecule microarray, 635/667 nm fluorescence (AID 1131); conditions: fibrinogen-A647 binding fluorescence, higher = more signal;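 note: z-score merges 667 nm fluorescence with per-spot signal-to-noise over triplicate slides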
[5] = target: Follistatin (Homo sapiens) (UniProt P19883); experiment: follistatin binders on small-molecule microarrays, primary screen, biochemical, small-molecule microarray, 635/667 nm fluorescence (AID 1132); conditions: FST binding, 635 nm fluorescence, higher = more signal
Sequence of Follistatin (Homo sapiens) (P19883 whole entry, looked up): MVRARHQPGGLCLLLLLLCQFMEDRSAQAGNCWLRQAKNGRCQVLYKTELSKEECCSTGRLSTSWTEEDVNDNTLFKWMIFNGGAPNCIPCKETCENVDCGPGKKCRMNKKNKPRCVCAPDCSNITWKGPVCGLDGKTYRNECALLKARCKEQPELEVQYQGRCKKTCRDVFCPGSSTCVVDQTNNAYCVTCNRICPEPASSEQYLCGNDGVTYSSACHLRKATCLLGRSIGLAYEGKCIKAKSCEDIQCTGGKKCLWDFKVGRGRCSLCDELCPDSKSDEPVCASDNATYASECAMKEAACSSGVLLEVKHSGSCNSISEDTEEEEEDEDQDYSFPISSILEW

[6] = target: Fibroblast growth factor 2 (Homo sapiens) (UniProt P09038); experiment: FGF2 binders on small-molecule microarrays, primary screen, biochemical, small-molecule microarray, 635/667 nm fluorescence (AID 1133); conditions: small-molecule microarray binding, FGF2, fluorescence 635/667; higher = more signal
Sequence of Fibroblast growth factor 2 (Homo sapiens) (P09038 whole entry, looked up): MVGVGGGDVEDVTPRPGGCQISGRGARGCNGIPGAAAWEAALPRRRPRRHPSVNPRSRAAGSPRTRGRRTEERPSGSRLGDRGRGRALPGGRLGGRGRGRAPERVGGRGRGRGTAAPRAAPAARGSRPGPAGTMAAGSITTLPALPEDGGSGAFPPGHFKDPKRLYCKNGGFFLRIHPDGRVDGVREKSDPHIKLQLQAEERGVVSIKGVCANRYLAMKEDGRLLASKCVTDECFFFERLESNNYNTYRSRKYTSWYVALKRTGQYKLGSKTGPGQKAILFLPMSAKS

[7] = mitochondrial membrane potential change in A549 cells, profiling panel, cell-based, JC-1 fluorescence, basal, 24 h, 100 nL (AID 1138); conditions: higher = more signal;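 note: A549 lung adenocarcinoma cells under basal conditions with no added stimulus; test concentration not given here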
Lefty1 = Lefty1 binders on small-molecule microarrays, primary screen, biochemical, small-molecule microarray, 635/667 nm fluorescence (AID 1139); conditions: small-molecule microarray binding, fluorescence 635/667; higher = more signal
[8] = tested on: wheat germ agglutinin (Triticum aestivum), Alexa647-labelled; experiment: wheat germ agglutinin binders on compound microarrays, profiling panel, artefact control for SMM control-protein annotation, biochemical, small-molecule microarray, 635/667 nm fluorescence (AID 1140); conditions: WGA-A647 binding, 635 nm fluorescence, higher = more signal;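 note: score merges 667 nm feature emission with signal to noise over triplicate slides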
[9] = target: Luciferin 4-monooxygenase (Photinus pyralis) (UniProt P08659); experiment: firefly luciferase enzyme inhibitors, primary screen, biochemical, luminescence, purified enzyme, 2006 set (AID 1141); conditions: SteadyGlo luminescence, 30 min, higher = more signal, called active from +8 up or from −8 down;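 note: cell-free assay with purified firefly luciferase at 100 ng per well in PBS; test concentration not given here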
Sequence of Luciferin 4-monooxygenase (Photinus pyralis) (P08659 whole entry, looked up): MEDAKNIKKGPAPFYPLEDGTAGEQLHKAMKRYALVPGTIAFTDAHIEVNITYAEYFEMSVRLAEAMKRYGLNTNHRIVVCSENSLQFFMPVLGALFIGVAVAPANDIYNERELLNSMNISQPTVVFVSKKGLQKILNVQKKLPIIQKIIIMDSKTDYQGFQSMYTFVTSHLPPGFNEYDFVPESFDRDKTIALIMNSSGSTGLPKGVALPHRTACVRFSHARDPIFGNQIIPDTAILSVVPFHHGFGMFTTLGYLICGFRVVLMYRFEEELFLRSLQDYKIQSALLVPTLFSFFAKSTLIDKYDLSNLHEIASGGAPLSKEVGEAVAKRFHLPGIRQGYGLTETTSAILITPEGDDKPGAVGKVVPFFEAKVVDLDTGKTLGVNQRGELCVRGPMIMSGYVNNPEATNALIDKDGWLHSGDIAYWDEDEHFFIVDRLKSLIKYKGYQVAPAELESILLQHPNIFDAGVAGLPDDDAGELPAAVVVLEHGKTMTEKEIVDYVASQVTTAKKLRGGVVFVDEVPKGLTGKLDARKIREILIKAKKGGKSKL

[10] = tested on: Wnt5a (protein binding on small-molecule microarray); experiment: Wnt5a binders on small-molecule microarray, primary screen, biophysical, 635/667 nm fluorescence (AID 1142); conditions: 635 nm fluorescence, higher = more signal;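 note: fluorescence read at 667 nm with signal to noise per printed feature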
[11] = cell viability in Huh7 cells, primary screen, cytotoxicity control for HCV replication inhibitor project, CellTiter-Glo luminescence, basal, 48 h (AID 1143); conditions: Huh7 HCV replicon, higher = more signal, called active from +8 up or from −8 down;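 note: Huh7 hepatoma cells carrying a hepatitis C replication reporter with no stimulus; test concentration not given here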
[12] = P. aeruginosa biofilm formation inhibitors, primary screen, PAO1 strain, BacTiter-Glo luminescence, LB-PBS (AID 1144); conditions: 12 h, higher = more signal
[13] = CREB reporter modulators without forskolin, primary screen, cell-based, PC12, CRE-LacZ reporter, unstimulated (AID 1145); conditions: no forskolin, luminescence, 4.5 h, higher = more signal, called active from +8 up or from −8 down
[14] = CREB reporter modulators under forskolin, primary screen, cell-based, PC12, CRE-LacZ reporter, forskolin-stimulated (AID 1146); conditions: luminescence, 4.5 h, higher = more signal, called active from +8 up or from −8 down;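 note: PC12 cells with 6xCRE LacZ reporter stimulated by forskolin 10 µM; beta-galactosidase reporter signal reflecting CREB driven transcription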
[15] = target: Streptavidin (Streptomyces avidinii) (UniProt P22629); experiment: streptavidin binders on small-molecule microarray, primary screen, artefact control for SMM compound annotation, biophysical, 635/667 nm fluorescence (AID 1147); conditions: streptavidin binding, higher = more signal;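 note: signal reflects streptavidin binding to arrayed compounds as a control protein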
Sequence of Streptavidin (Streptomyces avidinii) (P22629 whole entry, looked up): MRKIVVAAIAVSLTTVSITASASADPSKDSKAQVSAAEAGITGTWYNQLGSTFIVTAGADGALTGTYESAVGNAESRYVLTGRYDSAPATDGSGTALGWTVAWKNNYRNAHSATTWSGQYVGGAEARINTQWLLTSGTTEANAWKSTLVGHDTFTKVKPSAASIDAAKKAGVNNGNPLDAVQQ

[16] = small-molecule binders of probe aInhba, primary screen, biochemical, small-molecule microarray, 635/667 nm fluorescence (AID 1148); conditions: higher = more signal;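 note: score merges 667nm spot fluorescence with signal-to-noise for antibody binding to printed compounds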
Torsin-1A (Homo sapiens) [17] = target: Torsin-1A (Homo sapiens) (UniProt O14656); experiment: torsin A binders from cell lysate, primary screen, small-molecule microarray, wild-type, 635/667 nm (AID 1149); conditions: COS7 hTOR1A-WT lysate, 635 nm fluorescence, higher = more signal
Sequence of Torsin-1A (Homo sapiens) (O14656 whole entry, looked up): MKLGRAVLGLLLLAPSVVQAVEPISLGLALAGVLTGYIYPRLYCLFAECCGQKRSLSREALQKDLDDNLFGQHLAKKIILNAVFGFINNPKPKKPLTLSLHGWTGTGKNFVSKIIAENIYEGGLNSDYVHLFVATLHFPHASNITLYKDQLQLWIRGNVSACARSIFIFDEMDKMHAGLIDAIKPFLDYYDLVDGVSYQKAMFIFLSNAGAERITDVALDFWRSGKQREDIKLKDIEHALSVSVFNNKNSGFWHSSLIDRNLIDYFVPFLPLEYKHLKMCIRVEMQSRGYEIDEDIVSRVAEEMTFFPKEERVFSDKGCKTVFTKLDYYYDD

Torsin-1A (Homo sapiens) [18] = target: Torsin-1A (Homo sapiens) (UniProt O14656); experiment: small-molecule binders of mutant TOR1A in lysate, primary screen, cell lysate, small-molecule microarray, COS7 lysate, 635/667 nm fluorescence (AID 1150); conditions: COS7 hTOR1A mutant lysate, 635 nm fluorescence, higher = more signal;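 note: score pools 667 nm emission and signal to noise measuring lysate protein binding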
[19] = tested on: Sonic hedgehog protein (Shh); experiment: small-molecule binders of Shh protein, primary screen, biochemical, small-molecule microarray, 635/667 nm fluorescence (AID 1151); conditions: small-molecule microarray binding, 635 nm fluorescence; higher = more signal;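 note: Shh protein binding to compounds spotted on small-molecule microarray slides; score combines spot fluorescence intensity with signal-to-noise across triplicate slides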

SMILES	composite z-score [1]	composite z-score [2]	composite z-score [3]	composite z-score [4]	composite z-score [5]	composite z-score [6]	z-score [7]	composite z-score (Lefty1)	composite z-score [8]	z-score [9]	composite z-score [10]	z-score [11]	z-score [12]	z-score [13]	z-score [14]	composite z-score [15]	composite z-score [16]	composite z-score (Torsin-1A (Homo sapiens) [17])	composite z-score (Torsin-1A (Homo sapiens) [18])	composite z-score [19]
COc1cccc([C@H]2Oc3ccc(OC)cc3C(=NO[C@H](C)c3cn([C@@H]4COC[C@H]4O)nn3)[C@@H]2O)c1	0.899	-0.949	-0.624	-0.0637	-1.16	-0.805	-1.16	-0.601	0.0665	0.825 (inactive)	-0.104	-2.16 (inactive)	-0.302 (inactive)	6.84 (inactive)	0.258 (inactive)	1.44	-0.182	-0.102	-0.119	-0.223
CCOC(=O)C1=CCC(c2cc3ccccc3[nH]2)NC1 (stereo not given)	0.693	1.13	1.22	-0.288	1.12	-0.356	0.642	-0.439	1.06	-3.19 (inactive)	0.109	-2.83 (inactive)	0.756 (inactive)	0.369 (inactive)	0.464 (inactive)	0.338	0.029	0.661	0.449	-0.402
CN(C)CCCNC(=O)[C@@H]1c2ccccc2C(=O)N(Cc2ccccc2)[C@H]1c1ccc(CO)cc1	0.514	-0.958	-0.193	-0.355	-0.242	-0.158	1.85	-0.201	-0.0107	-0.784 (inactive)	-0.142	0.143 (inactive)	0.596 (inactive)	-0.295 (inactive)	-0.877 (inactive)	-0.844	-0.128	-0.146	-0.725	-0.336
O=C1[C@H]2[C@H]3[C@H](O)[C@H](O)CC(=NO[C@@H]4O[C@H](CO)[C@@H](O)[C@H](O)[C@H]4O)[C@H]3CC[C@H]2C(=O)N1C1CCCCC1	0.648	1.16	0.84	0.402	-0.384	-0.0148	-0.0288	0.625	0.183	0.23 (inactive)	-0.0314	0.582 (inactive)	0.423 (inactive)	-0.0175 (inactive)	0.234 (inactive)	-0.534	-0.0313	1.03	0.843	0.61
COCCCNC(=O)[C@]1(CCC(=O)OC(C)(C)C)N=C(c2ccc(OCCCO)cc2)O[C@@H]1c1ccccc1N=[N+]=[N-]	1.96	1.23	0.688	1.03	1.28	0.894	0.6	0.735	0.778	-12 (active)	0.951	-1.41 (inactive)	-1.67 (inactive)	-0.482 (inactive)	-0.478 (inactive)	1.45	0.283	1.54	1.1	-0.2
C=CCN1C(=O)[C@]2(O[C@H](CCn3cc(CCO)nn3)[C@@H]([Si](C)(C)c3ccc(OC)cc3)[C@@H]2C)c2cc(N3CCOC3=O)ccc21	0.766	1.2	0.469	0.338	-0.293	-0.0054	0.982	0.0269	0.574	-1.8 (inactive)	-0.246	-4.23 (inactive)	-0.771 (inactive)	7.08 (inactive)	0.144 (inactive)	1.32	-0.253	0.419	0.855	0.6
O=C1c2ccccc2[C@@]2(Cc3ccccc3N(C3CC3)C2=O)[C@H](c2ccc(CO)cc2)N1Cc1ccccc1C(F)(F)F	0.534	-0.453	0.13	-1.41	-1.41	-1.09	-0.511	-1.32	0.286	0.62 (inactive)	-0.145	-4.35 (inactive)	-0.459 (inactive)	-0.258 (inactive)	-0.0879 (inactive)	-1.07	0.21	-1.02	-0.77	-0.537
COC(=O)c1c(CC[C@@H](CO)NC(=O)N[C@H](Cc2ccccc2)Cn2cc(-c3ccccc3N)nn2)oc(C(C)=O)c1C(=O)OC	1.35	1.17	-0.422	0.323	0.629	0.237	0.34	0.348	1.14	-0.197 (inactive)	-0.0029	-0.145 (inactive)	0.41 (inactive)	3.84 (inactive)	-0.687 (inactive)	2.14	0.449	0.481	0.794	0.352
COC(=O)C1=C(C)N(Cc2ccccc2)[C@]23O[C@](C(=O)OC)(C(=O)N2[C@@H]1c1ccccc1)[C@H]1CCOC(=O)[C@H]13	0.038	0.192	0.149	0.628	0.384	0.52	0.328	1.41	0.84	-0.431 (inactive)	0.313	-0.147 (inactive)	-1.02 (inactive)	0.286 (inactive)	-0.213 (inactive)	0.0391	-0.0118	0.252	0.22	1.05
COc1ccc(CCNC(=O)[C@@H]2c3ccccc3C(=O)N(c3ccc(C)cn3)[C@H]2c2ccc(CO)cc2)cc1	0.315	0.469	-0.34	-2.21	-0.25	-0.609	-0.61	-1.17	-0.293	0.85 (inactive)	-0.657	0.569 (inactive)	-0.456 (inactive)	0.648 (inactive)	0.459 (inactive)	-0.776	-0.253	-2.23	-1.76	-0.497
